Test results from PubChem BioAssay AID1159580 (chemical genetic matrix, 2015).
Several values for one entry are separate records, joined by “and”; a condition that tells them apart may be missing. Equal entries are not always repeated. Screen size: about 5,500 compounds; about 2,000 (36%) were called active. Roughly 18% stayed inconclusive and do not appear here. No stated cut-off is given here; in the data, active means normalized growth mostly below about 0.91 (no sharp cut-off); inconclusive means no clear call, values can overlap the other calls; inactive means mostly above about 0.92. The list shows a part of the results.

Experiment: chemical genetic growth profiling, strain panel (AID 1159580);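 further: tested at 20 µM; growth read once vehicle control cultures reached saturation at 30 °C; 1 = growth at the plate median or of vehicle wells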
Details: S. cerevisiae deletion strains, growth OD
[1] = locus YGR229C, strain SMI1, stronger effect = lower value
[2] = locus YNL322C, strain KRE1, stronger effect = lower value

Measured: normalized growth

O=C(O)P(=O)(O)O
inactive: locus YAL013W, strain DEP1, stronger effect = lower value 0.961 | locus YAL021C, strain ccr4, stronger effect = lower value 1.01 | locus YAL026C, strain drs2, stronger effect = lower value 0.979 | locus YAL030W, strain snc1, stronger effect = lower value 0.985 | locus YBL061C, strain skt5, stronger effect = lower value 0.984 | locus YBR009C, strain hhf1, stronger effect = lower value 1.01 | locus YBR021W, strain FUR4, stronger effect = lower value 0.994 | locus YBR023C, strain chs3, stronger effect = lower value 0.969 | locus YBR171W, strain sec66, stronger effect = lower value 0.994 | locus YBR229C, strain ROT2, stronger effect = lower value 0.996 | locus YBR231C, strain swc5, stronger effect = lower value 0.958 | locus YBR279W, strain paf1, stronger effect = lower value 0.981 | locus YCL011C, strain gbp2, stronger effect = lower value 0.982 | locus YCL016C, strain dcc1, stronger effect = lower value 0.998 | locus YCL029C, strain bik1, stronger effect = lower value 0.969 | locus YCL069W, strain vba3, stronger effect = lower value 1 | locus YCR088W, strain abp1, stronger effect = lower value 0.984 | locus YDL005C, strain med2, stronger effect = lower value 0.968 | locus YDL035C, strain GPR1, stronger effect = lower value 1 | locus YDL040C, strain nat1, stronger effect = lower value 0.984 | locus YDL074C, strain BRE1, stronger effect = lower value 0.892 | locus YDL101C, strain DUN1, stronger effect = lower value 0.964 | locus YDL134C, strain PPH21, stronger effect = lower value 1.01 | locus YDL185W, strain tfp1, stronger effect = lower value 0.932 | locus YDL192W, strain arf1, stronger effect = lower value 0.961 | locus YDR001C, strain nth1, stronger effect = lower value 0.976 | locus YDR069C, strain doa4, stronger effect = lower value 0.983 | locus YDR101C, strain arx1, stronger effect = lower value 0.983 | locus YDR137W, strain rgp1, stronger effect = lower value 0.984 | locus YDR150W, strain NUM1, stronger effect = lower value 0.986 | locus YDR159W, strain sac3, stronger effect = lower value 0.963 | locus YDR162C, strain NBP2, stronger effect = lower value 0.902 | locus YDR195W, strain ref2 0.955 | locus YDR297W, strain sur2, stronger effect = lower value 0.992 | locus YDR318W, strain mcm21, stronger effect = lower value 0.976 | locus YDR334W, strain swr1, stronger effect = lower value 0.988 | locus YDR335W, strain msn5, stronger effect = lower value 0.991 | locus YDR388W, stronger effect = lower value 0.967 | locus YDR392W, strain spt3, stronger effect = lower value 0.977 | locus YDR502C, strain sam2, stronger effect = lower value 0.957 | locus YEL003W, strain gim4, stronger effect = lower value 0.984 | locus YEL037C, strain rad23, stronger effect = lower value 0.99 | locus YEL061C, strain CIN8 (second series), stronger effect = lower value 0.975 | locus YEL061C, strain CIN8, stronger effect = lower value 0.984 | locus YER015W, strain faa2, stronger effect = lower value 0.984 | locus YER016W, strain bim1, stronger effect = lower value 0.983 | locus YER110C, stronger effect = lower value 0.936 | locus YER111C, strain swi4, stronger effect = lower value 0.98 | locus YER155C, strain BEM2 (second series), stronger effect = lower value 0.935 | locus YER155C, strain BEM2, stronger effect = lower value 0.983 | locus YER167W, strain BCK2, stronger effect = lower value 0.98 | locus YFR010W, strain ubp6, stronger effect = lower value 0.965 | locus YGL078C, strain dbp3, stronger effect = lower value 0.986 | locus YGL086W, strain mad1, stronger effect = lower value 0.965 | locus YGL167C, strain pmr1, stronger effect = lower value 0.984 | locus YGL173C, strain kem1, stronger effect = lower value 0.992 | locus YGL227W, strain vid30, stronger effect = lower value 0.982 | locus YGL240W, strain doc1, stronger effect = lower value 0.964 | locus YGL248W, strain PDE1, stronger effect = lower value 0.94 | locus YGL253W, strain hxk2, stronger effect = lower value 0.985 | locus YGR078C, strain PAC10, stronger effect = lower value 0.93 | locus YGR135W, strain pre9, stronger effect = lower value 0.945 | [1] 0.886 | locus YGR252W, strain gcn5, stronger effect = lower value 0.911 | locus YHR013C, strain ard1, stronger effect = lower value 0.985 | locus YHR027C, strain rpn1, stronger effect = lower value 0.999 | locus YHR079C, strain IRE1 (second series), stronger effect = lower value 0.963 | locus YHR079C, strain IRE1, stronger effect = lower value 1.05 | locus YHR094C, strain hxt1, stronger effect = lower value 0.982 | locus YHR129C, strain ARP1, stronger effect = lower value 0.973 | locus YHR142W, strain chs7, stronger effect = lower value 0.978 | locus YHR200W, strain rpn10, stronger effect = lower value 0.96 | locus YIL066C, strain RNR3, stronger effect = lower value 0.999 | locus YIL073C, strain SPO22, stronger effect = lower value 0.868 | locus YIL125W, strain kgd1, stronger effect = lower value 0.979 | locus YIR030C, strain dcg1, stronger effect = lower value 0.959 | locus YJL092W, strain hpr5, stronger effect = lower value 0.982 | locus YJL095W, strain BCK1 (second series), stronger effect = lower value 0.993 | locus YJL115W, strain asf1, stronger effect = lower value 0.986 | locus YJL129C, strain trk1, stronger effect = lower value 0.984 | locus YJL134W, strain LCB3, stronger effect = lower value 0.985 | locus YJL154C, strain vps35, stronger effect = lower value 0.977 | locus YJL164C, strain tpk1, stronger effect = lower value 1 | locus YJL166W, strain qcr8, stronger effect = lower value 0.978 | locus YJL168C, strain set2, stronger effect = lower value 0.97 | locus YJL187C, strain SWE1 (second series), stronger effect = lower value 0.942 | locus YJL187C, strain SWE1, stronger effect = lower value 0.965 | locus YJR043C, strain POL32, stronger effect = lower value 0.972 | locus YJR066W, strain TOR1, stronger effect = lower value 0.982 | locus YJR075W, strain HOC1, stronger effect = lower value 0.926 | locus YKL009W, strain mrt4, stronger effect = lower value 0.931 | locus YKL068W, stronger effect = lower value 0.969 | locus YKL085W, strain MDH1 (second series), stronger effect = lower value 0.96 | locus YKL085W, strain MDH1, stronger effect = lower value 0.96 | locus YKL160W, strain elf1, stronger effect = lower value 0.995 | locus YKL190W, strain CNB1, stronger effect = lower value 0.981 | locus YKR026C, strain gcn3, stronger effect = lower value 0.977 | locus YKR091W, strain srl3, stronger effect = lower value 0.986 | locus YLL001W, strain dnm1, stronger effect = lower value 0.991 | locus YLL026W, stronger effect = lower value 1 | locus YLL041C, strain sdh2, stronger effect = lower value 0.989 | locus YLR027C, strain aat2, stronger effect = lower value 0.974 | locus YLR039C, strain RIC1, stronger effect = lower value 0.855 | locus YLR058C, strain SHM2, stronger effect = lower value 0.97 | locus YLR102C, strain apc9, stronger effect = lower value 0.977 | locus YLR113W, strain HOG1, stronger effect = lower value 1.07 | locus YLR221C, strain rsa3, stronger effect = lower value 0.975 | locus YLR258W, strain gsy2, stronger effect = lower value 1 | locus YLR262C, strain YPT6 (second series), stronger effect = lower value 0.967 | locus YLR262C, strain YPT6, stronger effect = lower value 0.842 | locus YLR268W, strain sec22, stronger effect = lower value 0.949 | locus YLR320W, strain mms22, stronger effect = lower value 0.967 | locus YLR330W, strain CHS5, stronger effect = lower value 0.957 | locus YLR342W, strain FKS1 (second series), stronger effect = lower value 0.897 | locus YLR342W, strain FKS1, stronger effect = lower value 0.981 | locus YLR357W, strain rsc2, stronger effect = lower value 0.972 | locus YLR370C, strain arc18, stronger effect = lower value 0.995 | locus YLR371W, strain rom2, stronger effect = lower value 0.982 | locus YLR384C, strain iki3, stronger effect = lower value 1 | locus YLR418C, strain cdc73, stronger effect = lower value 0.91 | locus YML016C, strain PPZ1, stronger effect = lower value 0.984 | locus YML032C, strain rad52, stronger effect = lower value 0.977 | locus YML120C, strain ndi1, stronger effect = lower value 0.98 | locus YML124C, strain tub3, stronger effect = lower value 0.981 | locus YMR058W, strain fet3, stronger effect = lower value 0.983 | locus YMR078C, strain ctf18, stronger effect = lower value 0.956 | locus YMR125W, strain sto1, stronger effect = lower value 0.986 | locus YMR129W, stronger effect = lower value 0.984 | locus YMR205C, strain PFK2, stronger effect = lower value 0.975 | locus YMR223W, strain ubp8, stronger effect = lower value 0.95 | locus YMR231W, strain pep5, stronger effect = lower value 0.993 | locus YMR263W, strain SAP30, stronger effect = lower value 0.938 | locus YNL067W, strain RPL9B, stronger effect = lower value 0.923 | locus YNL071W, strain lat1, stronger effect = lower value 0.99 | locus YNL128W, strain TEP1, stronger effect = lower value 0.925 | locus YNL153C, strain GIM3, stronger effect = lower value 0.968 | locus YNL183C, strain NPR1, stronger effect = lower value 0.975 | locus YNL209W, strain ssb2, stronger effect = lower value 0.983 | locus YNL233W, strain BNI4, stronger effect = lower value 0.923 | locus YNL248C, strain rpa49, stronger effect = lower value 0.981 | locus YNL250W, strain rad50, stronger effect = lower value 0.956 | locus YNL271C, strain bni1, stronger effect = lower value 0.966 | locus YNL298W, strain CLA4, stronger effect = lower value 0.976 | locus YNL307C, strain MCK1, stronger effect = lower value 0.962 | locus YNL322C, strain KRE1 (second series), stronger effect = lower value 0.981 | [2] 0.974 | locus YNR049C, strain mso1, stronger effect = lower value 0.987 | locus YNR052C, strain pop2, stronger effect = lower value 0.971 | locus YOL012C, strain htz1 0.927 | locus YOL147C, strain pex11, stronger effect = lower value 0.976 | locus YOR001W, strain rrp6, stronger effect = lower value 0.981 | locus YOR061W, strain CKA2, stronger effect = lower value 0.98 | locus YOR069W, strain VPS5, stronger effect = lower value 0.986 | locus YOR070C, strain gyp1, stronger effect = lower value 0.988 | locus YOR080W, strain dia2, stronger effect = lower value 0.987 | locus YOR083W, strain WHI5, stronger effect = lower value 0.995 | locus YOR106W, strain vam3, stronger effect = lower value 0.983 | locus YOR136W, strain idh2, stronger effect = lower value 0.968 | locus YOR144C, strain elg1, stronger effect = lower value 0.977 | locus YOR184W, strain ser1, stronger effect = lower value 0.941 | locus YOR231W, strain MKK1, stronger effect = lower value 1.04 | locus YOR265W, strain rbl2, stronger effect = lower value 0.996 | locus YOR270C, strain vph1, stronger effect = lower value 0.961 | locus YOR290C, strain snf2, stronger effect = lower value 0.997 | locus YOR316C, strain cot1, stronger effect = lower value 0.974 | locus YPL051W, strain arl3, stronger effect = lower value 1.01 | locus YPL055C, strain LGE1, stronger effect = lower value 0.948 | locus YPL078C, strain atp4, stronger effect = lower value 1 | locus YPL106C, strain sse1, stronger effect = lower value 0.978 | locus YPL240C, strain hsp82, stronger effect = lower value 0.985 | locus YPL241C, strain CIN2, stronger effect = lower value 0.986 | locus YPL256C, strain CLN2, stronger effect = lower value 1.07 | locus YPR119W, strain clb2, stronger effect = lower value 0.963 | locus YPR141C, strain kar3, stronger effect = lower value 0.958 | locus YPR163C, strain tif3, stronger effect = lower value 0.989 | locus YPR167C, strain met16, stronger effect = lower value 0.963 | strain wtn01, stronger effect = lower value 0.964
0.738 (active) and 1.03 (inactive): locus YJL095W, strain BCK1, stronger effect = lower value
0.898 (active) and 1.05 (inactive): locus YHR030C, strain SLT2, stronger effect = lower value
active: locus YKR001C, strain vps1, stronger effect = lower value 0.894 | locus YMR307W, strain GAS1, stronger effect = lower value 0.443

O=C(O)CP(=O)(O)O
inactive: locus YAL040C, strain CLN3, stronger effect = lower value 1 | locus YCL061C, strain MRC1 (second series), stronger effect = lower value 1 | locus YDR363W, strain ESC2, stronger effect = lower value 1.01 | locus YER002W, strain NOP16, stronger effect = lower value 1.01 | [1] 1.02 | locus YNL175C, strain NOP13, stronger effect = lower value 1.02 | locus YNL197C, strain WHI3, stronger effect = lower value 1.01 | locus YNL224C, strain SQS1, stronger effect = lower value 0.993 | [2] 1.01 | locus YOR083W, strain WHI5 (second series), stronger effect = lower value 1.01
